Source: the supplement of paper PMC10849652
About 8,800 targets were measured; listed, in parts, are those with a hit and a random draw of the rest. About 0.5% of all pairs of compound and target were hits. Values without a mark were called inactive.

What was measured:
Assay in all cases: log2 fold change, soluble protein after heating vs DMSO (PISA); higher = thermal stabilisation; K562 lysate, 10 uM; active = over 0.2 and 3.5 SD of the protein, either way, in both replicates (recomputed)
lapatinib = compound: CS(=O)(=O)CCNCc1ccc(-c2ccc3ncnc(Nc4ccc(OCc5cccc(F)c5)c(Cl)c4)c3c2)o1 [lapatinib]
In short: (§1)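 K562 pellets were dounce-homogenised in PBS pH 7.4 containing 1 mM MgCl2, and the crude extract, at 1 mg/mL protein, was exposed to 10 μM compound for 30 min. Aliquots were heated for 3 min across 48°C-58°C, pooled, brought to 0.5% NP-40 at 4°C and spun at 21,000xg for 90 min, with the supernatant taken as soluble protein. TMTpro 16plex LC-MS/MS with equalised channel sums quantified that protein. Values are log-two fold changes in thermal stability relative to solvent controls, taken from duplicates.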

pictilisib = compound: CS(=O)(=O)N1CCN(Cc2cc3nc(-c4cccc5[nH]ncc45)nc(N4CCOCC4)c3s2)CC1 [pictilisib]
In short: as §1

crizotinib = compound: C[C@@H](Oc1cc(-c2cnn(C3CCNCC3)c2)cnc1N)c1c(Cl)ccc(F)c1Cl [crizotinib]
In short: as §1

[1] = compound: C[C@H](C1=CC=C(C=C1)C(=O)NC2=C3C=CNC3=NC=C2)N
In short: as §1

duvelisib = compound: C[C@H](Nc1ncnc2nc[nH]c12)c1cc2cccc(Cl)c2c(=O)n1-c1ccccc1 [duvelisib]
In short: as §1

gandotinib = compound: Cc1cc(Nc2cc(CN3CCOCC3)c3nc(C)c(Cc4ccc(Cl)cc4F)n3n2)n[nH]1 [gandotinib]
In short: as §1

tozasertib = compound: Cc1cc(Nc2cc(N3CCN(C)CC3)nc(Sc3ccc(NC(=O)C4CC4)cc3)n2)n[nH]1 [tozasertib]
In short: as §1

doramapimod = compound: Cc1ccc(-n2nc(C(C)(C)C)cc2NC(=O)Nc2ccc(OCCN3CCOCC3)c3ccccc23)cc1 [doramapimod]
In short: as §1

bafetinib = compound: Cc1ccc(NC(=O)c2ccc(CN3CC[C@H](N(C)C)C3)c(C(F)(F)F)c2)cc1Nc1nccc(-c2cncnc2)n1 [bafetinib]
In short: as §1

[2] = compound: Cc1cccc(CC(=O)N2CCc3c2ccc(-c2cn(C)c4ncnc(N)c24)c3F)n1
In short: as §1

UniProt Q99708, sequence (Q99708 whole entry, looked up): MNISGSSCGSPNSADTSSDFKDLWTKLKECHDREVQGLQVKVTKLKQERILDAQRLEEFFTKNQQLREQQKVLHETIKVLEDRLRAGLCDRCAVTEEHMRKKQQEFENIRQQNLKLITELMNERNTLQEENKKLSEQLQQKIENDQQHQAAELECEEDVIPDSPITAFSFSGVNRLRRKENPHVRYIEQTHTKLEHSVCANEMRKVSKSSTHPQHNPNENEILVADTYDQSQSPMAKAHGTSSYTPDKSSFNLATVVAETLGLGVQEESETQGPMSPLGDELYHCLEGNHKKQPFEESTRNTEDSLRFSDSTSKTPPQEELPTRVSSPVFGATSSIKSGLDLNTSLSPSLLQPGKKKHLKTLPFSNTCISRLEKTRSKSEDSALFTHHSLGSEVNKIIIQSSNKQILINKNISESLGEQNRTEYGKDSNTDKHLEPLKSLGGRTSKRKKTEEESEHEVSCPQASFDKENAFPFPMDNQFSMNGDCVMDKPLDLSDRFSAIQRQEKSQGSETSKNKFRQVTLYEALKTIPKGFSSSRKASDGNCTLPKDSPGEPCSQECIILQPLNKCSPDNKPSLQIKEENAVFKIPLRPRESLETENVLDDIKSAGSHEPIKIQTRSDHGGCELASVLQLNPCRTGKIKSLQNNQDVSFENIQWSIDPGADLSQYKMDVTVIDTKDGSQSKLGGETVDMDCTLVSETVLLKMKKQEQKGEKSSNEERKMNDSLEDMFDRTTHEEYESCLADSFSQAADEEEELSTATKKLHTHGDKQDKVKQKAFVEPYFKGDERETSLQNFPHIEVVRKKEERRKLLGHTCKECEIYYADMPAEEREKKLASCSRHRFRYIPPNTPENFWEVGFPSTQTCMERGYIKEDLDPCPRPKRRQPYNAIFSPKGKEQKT
UniProt P78406, sequence (P78406 whole entry, looked up): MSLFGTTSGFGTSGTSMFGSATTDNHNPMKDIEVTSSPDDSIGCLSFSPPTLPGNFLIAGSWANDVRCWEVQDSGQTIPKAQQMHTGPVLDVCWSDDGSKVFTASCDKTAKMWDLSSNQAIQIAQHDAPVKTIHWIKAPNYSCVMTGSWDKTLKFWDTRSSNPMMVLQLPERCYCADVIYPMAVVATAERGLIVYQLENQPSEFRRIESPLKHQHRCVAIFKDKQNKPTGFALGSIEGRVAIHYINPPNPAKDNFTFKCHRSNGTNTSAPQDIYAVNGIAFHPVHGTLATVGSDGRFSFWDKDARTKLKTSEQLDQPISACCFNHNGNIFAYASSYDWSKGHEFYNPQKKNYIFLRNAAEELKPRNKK
UniProt P18754, sequence (P18754 whole entry, looked up): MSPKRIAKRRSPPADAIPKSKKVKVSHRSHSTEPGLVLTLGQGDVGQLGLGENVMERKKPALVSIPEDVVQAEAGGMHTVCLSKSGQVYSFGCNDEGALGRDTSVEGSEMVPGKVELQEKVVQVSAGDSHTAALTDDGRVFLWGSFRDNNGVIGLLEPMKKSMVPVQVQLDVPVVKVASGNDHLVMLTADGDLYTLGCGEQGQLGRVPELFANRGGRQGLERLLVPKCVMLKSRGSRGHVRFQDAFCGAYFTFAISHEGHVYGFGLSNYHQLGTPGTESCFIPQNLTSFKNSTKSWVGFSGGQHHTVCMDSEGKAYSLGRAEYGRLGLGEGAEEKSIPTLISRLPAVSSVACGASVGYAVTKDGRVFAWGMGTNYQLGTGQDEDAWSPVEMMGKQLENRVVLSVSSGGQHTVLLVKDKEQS
UniProt Q14644, sequence (Q14644 whole entry, looked up): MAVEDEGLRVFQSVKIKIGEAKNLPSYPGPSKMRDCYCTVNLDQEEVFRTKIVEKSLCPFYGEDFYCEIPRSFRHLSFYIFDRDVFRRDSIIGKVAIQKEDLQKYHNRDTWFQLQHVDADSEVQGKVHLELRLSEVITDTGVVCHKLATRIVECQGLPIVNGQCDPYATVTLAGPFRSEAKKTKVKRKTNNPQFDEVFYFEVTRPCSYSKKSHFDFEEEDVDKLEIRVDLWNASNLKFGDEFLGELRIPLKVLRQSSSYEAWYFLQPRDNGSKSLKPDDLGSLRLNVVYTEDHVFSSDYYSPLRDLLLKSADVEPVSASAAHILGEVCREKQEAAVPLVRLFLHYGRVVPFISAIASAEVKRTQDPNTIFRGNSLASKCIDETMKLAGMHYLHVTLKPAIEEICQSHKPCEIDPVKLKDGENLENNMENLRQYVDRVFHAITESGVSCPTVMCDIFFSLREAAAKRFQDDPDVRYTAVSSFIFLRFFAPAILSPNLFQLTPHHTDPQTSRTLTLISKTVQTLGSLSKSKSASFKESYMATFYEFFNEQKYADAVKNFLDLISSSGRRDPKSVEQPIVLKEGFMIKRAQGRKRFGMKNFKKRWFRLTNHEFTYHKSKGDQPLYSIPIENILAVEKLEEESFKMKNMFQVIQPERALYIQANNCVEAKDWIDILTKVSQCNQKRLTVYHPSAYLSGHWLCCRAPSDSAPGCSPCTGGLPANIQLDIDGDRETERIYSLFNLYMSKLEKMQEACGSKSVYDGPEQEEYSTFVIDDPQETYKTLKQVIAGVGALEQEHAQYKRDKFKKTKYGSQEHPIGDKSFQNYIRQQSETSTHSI
UniProt Q9BTD8, sequence (Q9BTD8 whole entry, looked up): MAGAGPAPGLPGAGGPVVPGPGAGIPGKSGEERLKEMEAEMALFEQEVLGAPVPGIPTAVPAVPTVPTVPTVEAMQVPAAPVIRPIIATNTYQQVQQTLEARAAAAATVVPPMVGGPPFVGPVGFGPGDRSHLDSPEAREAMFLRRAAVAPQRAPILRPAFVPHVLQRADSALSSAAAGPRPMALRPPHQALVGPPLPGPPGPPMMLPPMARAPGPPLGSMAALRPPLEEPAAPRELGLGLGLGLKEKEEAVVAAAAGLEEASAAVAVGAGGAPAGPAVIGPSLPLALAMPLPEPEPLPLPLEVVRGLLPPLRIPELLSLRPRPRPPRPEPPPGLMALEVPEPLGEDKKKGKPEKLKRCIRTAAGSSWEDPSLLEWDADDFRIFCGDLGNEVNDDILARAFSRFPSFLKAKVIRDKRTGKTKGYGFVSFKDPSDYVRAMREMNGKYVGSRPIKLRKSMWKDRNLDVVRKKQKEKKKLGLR
UniProt P52756, sequence (P52756 whole entry, looked up): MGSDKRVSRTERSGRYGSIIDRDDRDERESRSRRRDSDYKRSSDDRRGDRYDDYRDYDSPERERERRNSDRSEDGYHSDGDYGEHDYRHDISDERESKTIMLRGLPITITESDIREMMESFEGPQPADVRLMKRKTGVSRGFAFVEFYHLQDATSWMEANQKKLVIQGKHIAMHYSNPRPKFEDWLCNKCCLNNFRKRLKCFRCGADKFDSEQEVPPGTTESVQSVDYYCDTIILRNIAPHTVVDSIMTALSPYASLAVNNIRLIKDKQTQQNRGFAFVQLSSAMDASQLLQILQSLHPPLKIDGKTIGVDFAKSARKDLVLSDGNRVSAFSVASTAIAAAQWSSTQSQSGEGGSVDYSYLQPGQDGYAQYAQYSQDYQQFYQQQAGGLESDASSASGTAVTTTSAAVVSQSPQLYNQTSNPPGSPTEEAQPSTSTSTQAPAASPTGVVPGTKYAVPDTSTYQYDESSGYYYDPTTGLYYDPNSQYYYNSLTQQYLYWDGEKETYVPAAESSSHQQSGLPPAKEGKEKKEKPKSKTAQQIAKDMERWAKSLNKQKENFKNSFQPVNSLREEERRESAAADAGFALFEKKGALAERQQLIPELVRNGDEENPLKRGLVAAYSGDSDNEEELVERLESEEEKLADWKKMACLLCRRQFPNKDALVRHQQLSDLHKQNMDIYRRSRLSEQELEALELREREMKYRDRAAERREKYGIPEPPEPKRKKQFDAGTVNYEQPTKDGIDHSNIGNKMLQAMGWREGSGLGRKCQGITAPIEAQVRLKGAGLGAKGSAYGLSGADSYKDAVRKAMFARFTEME
UniProt Q13546, sequence (Q13546 whole entry, looked up): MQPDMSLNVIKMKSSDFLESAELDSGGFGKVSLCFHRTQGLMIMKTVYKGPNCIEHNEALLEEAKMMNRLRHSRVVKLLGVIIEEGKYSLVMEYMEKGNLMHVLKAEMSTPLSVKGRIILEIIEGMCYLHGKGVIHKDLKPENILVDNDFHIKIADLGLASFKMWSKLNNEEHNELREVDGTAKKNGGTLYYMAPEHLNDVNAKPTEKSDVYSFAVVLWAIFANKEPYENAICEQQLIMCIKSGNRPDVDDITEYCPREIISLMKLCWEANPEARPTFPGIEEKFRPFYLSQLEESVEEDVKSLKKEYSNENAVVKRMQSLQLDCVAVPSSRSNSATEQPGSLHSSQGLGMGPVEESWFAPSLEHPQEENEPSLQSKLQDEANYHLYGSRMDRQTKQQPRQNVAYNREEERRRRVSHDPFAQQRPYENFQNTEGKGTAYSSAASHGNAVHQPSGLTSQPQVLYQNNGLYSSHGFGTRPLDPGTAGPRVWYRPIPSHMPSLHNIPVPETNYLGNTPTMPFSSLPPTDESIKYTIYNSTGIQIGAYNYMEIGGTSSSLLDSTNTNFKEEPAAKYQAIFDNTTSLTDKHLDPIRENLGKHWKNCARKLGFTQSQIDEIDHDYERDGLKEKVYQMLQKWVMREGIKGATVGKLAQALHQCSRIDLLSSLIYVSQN
UniProt Q15287, sequence (Q15287 whole entry, looked up): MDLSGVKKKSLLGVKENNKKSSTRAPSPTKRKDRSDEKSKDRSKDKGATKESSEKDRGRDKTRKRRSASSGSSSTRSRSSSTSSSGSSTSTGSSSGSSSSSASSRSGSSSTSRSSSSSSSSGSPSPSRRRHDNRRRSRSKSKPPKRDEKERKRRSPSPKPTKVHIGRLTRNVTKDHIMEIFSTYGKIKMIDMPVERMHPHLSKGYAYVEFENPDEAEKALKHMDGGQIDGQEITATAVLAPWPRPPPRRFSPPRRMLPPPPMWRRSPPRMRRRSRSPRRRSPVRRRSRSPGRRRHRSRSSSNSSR
UniProt Q9P0P0, sequence (Q9P0P0 whole entry, looked up): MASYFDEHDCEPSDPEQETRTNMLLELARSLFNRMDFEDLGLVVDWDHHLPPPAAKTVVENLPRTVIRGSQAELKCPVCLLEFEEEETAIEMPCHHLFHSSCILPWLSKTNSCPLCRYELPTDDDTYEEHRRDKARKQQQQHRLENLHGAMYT

Target	log2 fold change (lapatinib)	log2 fold change (pictilisib)	log2 fold change (crizotinib)	log2 fold change [1]	log2 fold change (duvelisib)	log2 fold change (gandotinib)	log2 fold change (tozasertib)	log2 fold change (doramapimod)	log2 fold change (bafetinib)	log2 fold change [2]
RAB8B (UniProt Q92930)	0.065	-0.018	0.034	0.037	0.098	-0.289 (active)	0.003	-0.013	0.088	-0.079
SDHA (UniProt P31040)	0.004	-0.011	-0.008	-0.004	0.013	0.03	0.006	0.024	0.026	-0.017
RNF17 (UniProt Q9BXT8)	-0.02	0.031	0.105	0.08	-0.071	0.028	0.119	0.006	-0.285	-0.257
SERINC3 (UniProt Q13530)	-0.052	-0.028	-0.07	-0.38 (active)	-0.001	0.16	-0.012	0.03	-0.014	0.075
RARS (UniProt P54136)	0.003	0.019	-0.047	0.039	-0.018	-0.078	0.019	0.042	-0.029	0.041
RPL8 (UniProt P62917)	-0.005	0.01	0.059	0.147	0.008	-0.072	0.033	-0.038	0.071	-0.051
RNF181 (UniProt Q9P0P0)	0.079	-0.069	0.049	0.057	0.028	-0.042	0.054	0.057	-0.03	0.01
SERPINI1 (UniProt Q99574)	0.034	-0.061	0.001	0.036	0.007	0.055	0.014	-0.042	-0.065	0.04
RIPK1 (UniProt Q13546)	0.006	-0.002	0.061	-0.026	-0.05	0.256 (active)	0.326 (active)	0.038	0.007	0.755 (active)
RCOR1 (UniProt Q9UKL0)	-0.056	-0.069	0.048	-0.083	-0.004	-0.009	0.019	-0.061	-0.056	0.041
SEC62 (UniProt Q99442)	0.028	-0.029	0.011	0.231	0	-0.07	-0.024	0.002	0.029	-0.072
RNPS1 (UniProt Q15287)	0.025	0.044	0.254 (active)	-0.02	0.038	0	0.042	-0.057	-0.009	-0.001
RCC1 isoform 2 (UniProt P18754)	-0.018	0.009	-0.063	-0.019	0.017	-0.066	0.011	-0.017	-0.01	0.034
RASA3 (UniProt Q14644)	0.08	-0.044	-0.061	-0.049	0.103	-0.026	-0.017	-0.005	-0.198	0.005
RAE1 (UniProt P78406)	0.055	0.003	0.05	-0.158	-0.063	0.031	-0.071	-0.032	0.235	0.111
RBM5 (UniProt P52756)	0.029	-0.013	0.005	-0.268	-0.058	-0.015	0	0.058	-0.051	0.089
RAB6D (UniProt Q53S08)	0.005	-0.008	-0.036	-0.058	0	0.189	0.015	-0.001	-0.136	0.154
RPS18 (UniProt P62269)	-0.046	0.006	-0.028	-0.186	-0.019	0.071	0.008	0.026	-0.004	0.094
RBBP8 isoform 2 (UniProt Q99708)	-0.042	0.069	-0.085	0.065	0.032	-0.013	0.177	0.024	-0.079	0.007
RNF213, A0A0A0MTC1	-0.012	-0.014	-0.064	-0.043	0.008	-0.123	0.043	0.033	-0.066	0.052
RAP1GAP isoform 4 (UniProt P47736)	-0.019	-0.018	-0.044	0.044	-0.032	-0.044	-0.009	-0.001	-0.069	0.007
RETSAT (UniProt Q6NUM9)	0.056	-0.048	-0.329	-0.159	0.039	0.167	-0.024	0.006	-0.097	0.391
RPL37A (UniProt P61513)	-0.012	-0.01	-0.011	0.312 (active)	-0.088	-0.131	-0.087	-0.044	0.02	-0.2
RAB21 (UniProt Q9UL25)	-0.028	-0.053	-0.001	0.208	-0.087	-0.112	-0.013	-0.055	-0.059	-0.09
RAB1B (UniProt Q9H0U4)	0.021	0.053	0.031	-0.35 (active)	0.033	0.156	0.011	-0.052	-0.038	0.242 (active)
SCCPDH (UniProt Q8NBX0)	0.108	0.006	0.394	-0.179	0.195	0.869 (active)	-0.052	-0.102	-0.015	0.034
RBM42 (UniProt Q9BTD8)	0.05	0.049	0.01	0.026	-0.032	0.04	-0.001	0.216 (active)	0.083	-0.01
SEC13 isoform 3 (UniProt P55735)	0	0.023	0.058	0.417 (active)	0.02	-0.076	0.01	-0.031	-0.016	-0.068
RHOA (UniProt P61586)	0.009	0.314	0.035	0.345 (active)	-0.023	-0.058	-0.092	-0.036	0.08	-0.138
RIC1 (UniProt Q4ADV7)	0.016	-0.02	-0.06	-0.032	-0.048	-0.092	0.01	0.026	0.3 (active)	0.108
